# Where “and” joins values, the source holds several entries; their conditions need not be identical. Equal entries are not always repeated. About 83,000 compounds went through this panel and 20% of them were active in at least one assay; those are over-represented in the sample as a whole.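 Percent growth is the endpoint: 0 to 100 indicates growth inhibition (40 means 60% inhibition), 0 means no net growth, and negative values indicate cell death.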 Calls of active or inactive are those of the source. The calls were made as follows: active = growth percent below 10; inactive = the rest.
# Tested on: M14 melanoma
# Assay: NCI-60 one-dose screen, 48 h (100 = growth as untreated, 0 = no growth, -100 = all killed)
# Conditions: 10 µM unless noted
row,Compound,growth
1,CN1CCN(CCCN2c3ccccc3Sc3ccc(Cl)cc32)CC1,-53.2% (active) and 63.3% (inactive)
2,Nc1ncc(-c2ccc3ncnc(N4CCc5ccc(Cl)cc54)c3c2)cc1C(F)(F)F,26.7% (inactive)
3,CC(C)(C)c1cc(NC(=O)Nc2ccc(-c3cn4c(n3)sc3cc(OCCN5CCOCC5)ccc34)cc2)no1,37.4% (inactive) and 24% (inactive)
4,CC1(Cc2ccccc2)CC2=C(C(=O)O1)C(c1ccccc1)NC(=O)N2 (stereo not given),98% (inactive)
5,COc1cc(C=O)ccc1Oc1ccc([N+](=O)[O-])cc1[N+](=O)[O-],102% (inactive)
